# In the library only some 12% were active in any assay of this set; here they are far more common.
# G9a block = inhibitors of human histone lysine methyltransferase G9a | Q96KQ7 | Potency, µM (highest dose often 102 µM), for inactives: at the highest dose activity, negative = inhibition, hits mostly inhibitors | actives 8.8% (n = 350,000) | G9a H3K9 monomethylation, AlphaScreen, 2 h; also: % is scaled to controls: 0 for no effect and ±100 for the full control effect; nearly all actives have a fitted effect of over 75% in size
#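 Signal arises when biotinylated H3K9 peptide, once monomethylated, bridges streptavidin donor and antibody-captured acceptor beads. Enzyme at 20 nM was preincubated 15 min with test compounds; peptide 500 nM and SAM 20 uM then reacted for 2 h.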
# Sfp inh = inhibitors of Bacillus subtilis Sfp phosphopantetheinyl transferase. Biochemical Sfp PPTase activity, qHTS. Potency, µM, for the others: largest response in the series, negative = inhibition, actives largely listed as inhibitors. actives 3.5% (n = 310,000). AID 1490;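 also: the enzyme is Sfp with the accession as filed and its product quenches rhodamine fluorescence; 0% = enzyme reaction without inhibitor and -100% = no enzyme wells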
#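 With Hepes-Na pH 7.6 buffer containing 10 mM MgCl2, Sfp (15 nM) modified BHQ-2-YbbR (12.5 uM) using rhodamine-CoA (5 uM). Two reads 30 minutes apart at 525/598 nm yielded each well's rate.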
# BAZ2B block = blocks human BAZ2B. Q9UIF8. AlphaScreen BAZ2B-H3K14Ac peptide displacement. Potency, µM (highest dose often 114 µM), for the others: top-dose activity change, negative = inhibition, usual class: inhibitors. actives 4.4% (n = 360,000). AID 504333; also: % is scaled to controls: 0 for no effect and ±100 for the full control effect; nearly all actives have a fitted effect of over 60% in size
# Target sequence (Q9UIF8 whole entry, looked up): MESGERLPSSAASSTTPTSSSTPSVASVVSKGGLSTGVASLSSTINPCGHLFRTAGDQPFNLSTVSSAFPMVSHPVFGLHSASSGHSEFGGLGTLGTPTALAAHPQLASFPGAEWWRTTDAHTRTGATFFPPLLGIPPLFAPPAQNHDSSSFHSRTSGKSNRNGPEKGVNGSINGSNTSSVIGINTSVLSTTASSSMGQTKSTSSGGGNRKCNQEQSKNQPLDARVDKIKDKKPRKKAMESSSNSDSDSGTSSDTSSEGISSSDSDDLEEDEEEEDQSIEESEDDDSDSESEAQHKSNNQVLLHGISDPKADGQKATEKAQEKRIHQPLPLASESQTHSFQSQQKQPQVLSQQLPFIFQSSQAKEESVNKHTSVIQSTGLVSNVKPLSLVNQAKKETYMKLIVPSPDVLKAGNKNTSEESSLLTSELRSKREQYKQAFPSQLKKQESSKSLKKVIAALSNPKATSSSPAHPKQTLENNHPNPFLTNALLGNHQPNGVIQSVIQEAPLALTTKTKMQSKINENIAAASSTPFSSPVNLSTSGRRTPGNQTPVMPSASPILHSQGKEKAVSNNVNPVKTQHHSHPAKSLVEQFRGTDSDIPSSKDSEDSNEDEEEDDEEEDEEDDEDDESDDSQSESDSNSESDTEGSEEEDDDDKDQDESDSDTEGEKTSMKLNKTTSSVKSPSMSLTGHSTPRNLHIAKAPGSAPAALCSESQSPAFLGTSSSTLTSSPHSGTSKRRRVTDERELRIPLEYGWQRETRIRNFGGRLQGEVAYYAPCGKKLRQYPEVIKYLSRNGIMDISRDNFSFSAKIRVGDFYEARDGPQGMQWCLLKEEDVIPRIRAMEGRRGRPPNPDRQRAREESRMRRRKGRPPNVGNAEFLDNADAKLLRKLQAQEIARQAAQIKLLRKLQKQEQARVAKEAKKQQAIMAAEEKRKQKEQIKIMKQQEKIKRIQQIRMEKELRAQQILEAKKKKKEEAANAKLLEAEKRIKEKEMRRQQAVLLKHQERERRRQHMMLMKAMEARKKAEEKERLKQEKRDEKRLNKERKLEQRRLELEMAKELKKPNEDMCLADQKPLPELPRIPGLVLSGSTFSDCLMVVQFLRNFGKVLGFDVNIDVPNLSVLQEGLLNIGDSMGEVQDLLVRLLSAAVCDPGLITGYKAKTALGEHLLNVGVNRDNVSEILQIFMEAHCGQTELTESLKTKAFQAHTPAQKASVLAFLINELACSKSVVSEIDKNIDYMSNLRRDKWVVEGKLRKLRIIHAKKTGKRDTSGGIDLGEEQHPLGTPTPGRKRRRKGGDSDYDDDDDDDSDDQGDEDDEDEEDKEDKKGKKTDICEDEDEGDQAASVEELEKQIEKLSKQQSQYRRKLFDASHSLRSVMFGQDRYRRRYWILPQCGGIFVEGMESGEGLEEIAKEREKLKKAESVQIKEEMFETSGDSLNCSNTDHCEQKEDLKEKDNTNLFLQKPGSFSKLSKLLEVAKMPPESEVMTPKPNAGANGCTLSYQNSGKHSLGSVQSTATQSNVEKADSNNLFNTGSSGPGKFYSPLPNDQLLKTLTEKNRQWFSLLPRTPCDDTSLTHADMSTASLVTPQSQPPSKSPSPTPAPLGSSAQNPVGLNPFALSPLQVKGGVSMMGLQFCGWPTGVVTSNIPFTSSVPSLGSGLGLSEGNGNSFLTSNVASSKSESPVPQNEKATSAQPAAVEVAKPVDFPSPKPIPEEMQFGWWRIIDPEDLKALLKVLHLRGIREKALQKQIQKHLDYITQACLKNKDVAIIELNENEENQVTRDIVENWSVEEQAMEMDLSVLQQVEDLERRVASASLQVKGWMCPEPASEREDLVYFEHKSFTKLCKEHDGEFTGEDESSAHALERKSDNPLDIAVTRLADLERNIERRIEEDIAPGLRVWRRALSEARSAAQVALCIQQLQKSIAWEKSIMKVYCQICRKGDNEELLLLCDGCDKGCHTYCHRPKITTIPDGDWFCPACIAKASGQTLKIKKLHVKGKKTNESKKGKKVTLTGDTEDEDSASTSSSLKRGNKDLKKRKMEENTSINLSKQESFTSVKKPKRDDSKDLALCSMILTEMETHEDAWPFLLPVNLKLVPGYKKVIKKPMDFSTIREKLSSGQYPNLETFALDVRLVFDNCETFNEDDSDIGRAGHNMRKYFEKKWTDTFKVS
#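 AlphaScreen displacement: compounds (up to 110uM) incubated 30 min at room temperature with a preformed 50 nM BAZ2B/50 nM biotinylated H3K14Ac peptide complex in PBS pH 7.4 with Tween-20. Donor and acceptor beads at 10 ug/mL final added, 20 min light-protected before reading.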
# HP1b binding inh = HP1-beta chromodomain-methylated histone interaction inhibition. AID 540317. actives 0.56% (n = 390,000). P83916. Potency, µM (highest dose often 114 µM), for the others: at the highest dose activity change, negative = inhibition, actives largely listed as inhibitors. AlphaScreen HP1-beta / biotin-H3K9me3 peptide binding; also: nearly all actives have a fitted effect of over 70% in size
#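 AlphaScreen: HP1-beta (50 nM) preformed 30 min with biotin-H3(1-18)K9me3 peptide (50 nM) in PBS pH 7.4, 0.01% Tween-20. Compound added for 30 min at RT, then streptavidin donor/nickel chelate acceptor beads (10 ug/mL) for 30 min.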
# JMJD2A Tudor inh = inhibitors of human JMJD2A Tudor domain; O75164; AlphaScreen JMJD2A-Tudor / H3K4me3 peptide binding; Potency, µM (doses to about 114 µM), without a hit: at the top dose activity change, negative = inhibition, usual class: inhibitors; actives 4.4% (n = 390,000); AID 504339; also: % is scaled to controls: 0 for no effect and ±100 for the full control effect; nearly all actives have a fitted effect of over 50% in size
# * marks the source's active call; other numbers are inactive results; ? = inconclusive; · = no result shown; [ ] = remark or other dose. Calls follow the shape of the dose curve; as a rule, active = well fitted curve in the direction sought with a large enough effect; inconclusive = small, poorly fitted or top-dose-only effect, or another doubt; inactive = no such curve, though single readings can be large; an effect the other way counts as inactive or inconclusive. Potency is read from the fitted curve at half-maximal effect.
SMILES,G9a block,Sfp inh,BAZ2B block,HP1b binding inh,JMJD2A Tudor inh
Cn1c(=O)c2c(nc(Oc3cccc(Br)c3)n2C)n(C)c1=O,7%,-5%,-29%,27%,3%
O=C(COc1ccc([N+](=O)[O-])cc1)Nc1ccc(N2CCN(C(=O)c3ccco3)CC2)cc1,·,-6%,25µM*,52%,-14%
N#C/C(=C/c1cccn1-c1cccc(C(=O)O)c1)c1ccc(Cl)cc1,?,9%,45µM*,?,8.9µM*
COc1ccc(/C=N/NC(=S)Nc2c(C)n(C)n(-c3ccccc3)c2=O)cc1OC,·,45µM*,-3%,23%,-6%
CCC1CN(C(=O)N2CCC(C(=O)NCc3cccc(F)c3)CC2)c2ccccc2O1 (centres undefined),22%,19%,-15%,13%,-2%
Cc1ccc2[nH]c(C)cc(=S)c2c1,?,?,-16%,-4%,-33%
CCCCNS(=O)(=O)c1ccc2nc(SCC(=O)c3ccc(C#N)cc3)[nH]c2c1,32µM*,-9%,0%,0%,-35%
CCN(CC)CCOC(c1ccccc1)c1ccc(C)cc1 (centres undefined),-34%[59 µM],-3%,-9%,13%,-8%
COc1ccc(N2CCN(CCC(N)=O)CC2)cc1,15%[59 µM],9%,-5%,31%,-15%
CC(=O)C1=C(O)C(=O)N(CC#N)C1c1cccs1 (centres undefined),-5%[59 µM],-19%,-11%,14%,79µM*
Cc1cc(NC(=O)CSc2nnnn2-c2ccc(C(C)C)cc2)no1,13%,14%,-11%,-21%[57 µM],?
CN(C)S(=O)(=O)c1ccc(Cl)c(NC(=O)CN2CCc3ccccc3C2)c1,45µM*,1%,-39%,55%,-14%
O=c1cc(CO)oc(C(Nc2ccccn2)c2ccccc2Cl)c1O (centres undefined),1.1µM*,50µM*,?,?,28µM*
CCC(C)NCCCOc1c(C)cc(C)cc1Br (centres undefined),8.9µM*,?,79µM*,-36%,?
CCCc1cc(=O)[nH]c(SCC(=O)N(CCOC)c2c(N)n(Cc3ccccc3)c(=O)[nH]c2=O)n1,50µM*,·,9%,49%,-1%
CCOc1ccc(-c2nc(CSCC(=O)N3CCN(C(=O)c4ccco4)CC3)c(C)o2)cc1,50µM*,-12%,-2%,34%,-13%
O=C(Nc1ccccc1N1CCCC1)C1CCCO1 (centres undefined),28µM*,·,-28%,27%,-13%
Nc1cc(S(=O)(=O)N2CCOCC2)ccc1N1CCOCC1,·,·,·,31%,-11%
CCc1cccc(OCC(=O)Nc2ccc(S(=O)(=O)Nc3cc(C)nc(C)n3)cc2)c1,?,·,-19%,25%,-1%
CCc1ccc(N2C(=O)CC(N3CCC(C(=O)OC)CC3)C2=O)cc1 (centres undefined),-48%[59 µM],16%,6%,49%,-5%
COC(=O)c1c(C)[nH]c(O)c1C=Nc1ccc(C(C)C)cc1,?,3%,35µM*,?,45µM*
O=C(O)CCN1C(=O)C(=C2CCCCCC2)SC1=S,45µM*,50µM*,10%,35%,-13%
COCCCn1c(SCC(=O)NC2CCCCC2)nnc1-c1ccco1,21%,3%,0%,11%,-13%
O=c1c2c([nH]c3ccc(Br)cc13)CCCC2,?,9%,-5%,21%,-12%
COc1ccc(-c2cnc3n2CCCCC3)cc1,-16%,20%,-17%,4%,-2%
SMILES,G9a block,Sfp inh,BAZ2B block,HP1b binding inh,JMJD2A Tudor inh
Cc1ccc(/C=C2\C(=O)NC(=O)N2C)o1,35µM*,40µM*,-33%,26%,-15%
O=c1ccc(=O)n(-c2ccccc2)[nH]1,14µM*,50µM*,-1%,?,79µM*
Cc1ccc(S(=O)(=O)/N=C(/NC(=S)Nc2cccc(C)c2)c2ccccc2)cc1,?,50µM*,-4%,?,-35%
O=C(O)c1ccc(/C=C/c2ccc3cccc(O)c3n2)cc1,?,40µM*,-2%,21%,-24%
Cc1ccc(S(=O)(=O)NNC(=O)c2ccncc2)cc1[N+](=O)[O-],50µM*,-4%,-30%,21%,4µM*
COc1ccc(N(CC(=O)N2CCc3ccccc3C2)S(C)(=O)=O)cc1Cl,50µM*,-5%,-38%,30%,1%
Cc1c(/C=N/NC(=O)CNc2ccccc2)c2ccccn2c1C(=O)c1ccccc1,40µM*,1%,-22%,-17%,?
Nc1nc2c(s1)CC(c1ccccc1)CC2 (centres undefined),50µM*,2%,?,-2%,5%[11.4 µM]
COc1cc(/C=C2/C(=O)NN(c3cccc(F)c3)C2=O)ccc1OC(=O)c1ccco1,28µM*,56µM*,?,-9%,-25%
CC1=C(C(=O)Nc2ccccn2)C(c2ccccc2)n2ncnc2N1 (centres undefined),-27%[59 µM],22%,12%,29%,-4%
COc1cnc(-c2ccccn2)nc1Oc1ccc(Cl)c2ccccc12,24%,-6%,-37%,19%,-35%
CCN(C(=O)COC(=O)c1cc2c(s1)CCCCC2)C1CCS(=O)(=O)C1 (centres undefined),2%,10%,-14%,42%,-6%
Cc1ccc(-c2nc3sc(C(N)=O)c(N)c3c3c2CCCC3)cc1,-36%,40µM*,-31%,46%,-15%
N#Cc1cccc(OC2=NS(=O)(=O)c3ccccc32)c1,·,·,·,·,35µM*
CCCNC(=O)C(Cc1ccc(I)cc1)NC(=O)c1ccc2ccccc2n1 (centres undefined),5%[0.501 µM],·,2%,26%,-15%
O=C(COC(=O)c1ncc(Cl)c(Cl)c1Cl)NC1CCCCCC1,40µM*,·,23%,19%,-3%
C#CCOCCOCCOCCNc1nc(N2CCN(C(=O)[C@H](CCC(=O)O)n3cc(C(N)CO)nn3)CC2)nc(N2CCN(C(=O)[C@H](Cc3ccc(O)cc3)n3cc(C(N)CC(C)C)nn3)CC2)n1 (some centres undefined),?,4%,32µM*,·,·
O=C(NC(=S)Nc1ccc(Cc2ccncc2)cc1)c1ccc(F)cc1,?,50µM*,·,-12%,-15%
Cc1ccc(OCC(=O)N2CCC(Cc3ccccc3)CC2)c([N+](=O)[O-])n1,10µM*,·,-4%,26%,-25%
OC(COc1ccccc1)CN1CCN(CC(O)COc2ccccc2)CC1 (centres undefined),?,?,-15%,29%,-13%
COc1ccc2c(c1)OC[C@H]1[C@H]2N2C(=O)c3cc(Br)ccc3NC(=O)[C@@]2(C)[C@H]1c1ccccc1,5%[2.33 µM],·,?,2%,-26%
CCN1C(=O)S/C(=C/c2ccc(Oc3ccc([N+](=O)[O-])cn3)c(OC)c2)C1=O,?,11%,16%,21%,-27%
O=C(CSc1nc(-c2cccs2)cc(C(F)(F)F)n1)Nc1ccccc1Cl,4%[59 µM],·,-2%,49%,4%
CCOC(=O)C1=C(C)n2c(s/c(=C3\C(=O)Nc4ccccc43)c2=O)=NC1c1ccc(OC)cc1 (centres undefined),?,2%,?,?,?
O=C(COC(=O)CC1CC2CCC1C2)Nc1ccc(Cl)c(S(=O)(=O)N2CCOCC2)c1 (centres undefined),6%[12.7 µM],·,8%,35%,0%
CCN(C(=O)CSc1nnc(C)n1-c1ccc(C)cc1)c1c(N)n(Cc2ccccc2)c(=O)[nH]c1=O,·,·,·,34%,1%
O=C1OC(c2ccccc2)=N/C1=C\N1CCCCC1,7%[59 µM],3%,?,-11%,?

# Screens: PubChem BioAssay, National Center for Advancing Translational Sciences (NCATS)
